Molecules are shown by their SMILES. In all, about 300,000 compounds went through this assay and about 4,000 (1.3%) were called active. The full list was thinned out, with actives kept by preference. A number with no mark means an inactive call.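 Rule for the calls: active = mean replicate score, as percent of positive control median, at least 50; inconclusive = mean below 50 but one replicate at or above 50; inactive = mean and every replicate below 50.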

The assay can be described thus: S. pyogenes SKKanGAS growth inhibitors in kanamycin, primary screen, streptokinase expression inhibitor project, SKKanGAS strain, BacTiter-Glo luminescence (AID 1662).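 Note: strain carries kanamycin resistance gene driven by streptokinase promoter and grows in 40 µg/ml kanamycin; loss of luminescence reflects streptokinase promoter inhibition or plain growth inhibition; 0% = median of DMSO wells and 100% = positive control at its reference dose.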 Particulars: 6 h, at 7.5 µM, active compounds read high.
As usually defined, the inhibition is the relative decrease from the control value, in per cent. Turning to `O=C(CCc1nnc2ccc(NCc3ccco3)nn12)Nc1cc(F)ccc1F`, the inhibition is -0.213%.
Take `Cc1ccc(S(=O)(=O)NCCc2nnc3ccc(SCc4cccnc4)nn23)cc1`: the inhibition is 4.92%.
As to `CC(=O)Nc1ccc(NC(=S)NC(=O)c2ccc([N+](=O)[O-])c(C)c2)cc1`, the inhibition is -0.0689%.
With `CSc1nc2ccccc2c(=O)n1Cc1ccc(F)cc1` the figure was 18.7%.
With `O=C(Cc1c(F)cccc1Cl)N1CCN(C(=O)c2ccco2)CC1`, the inhibition was -1.63%.
Then `C=CC1=C(C(=O)O)N2C(=O)[C@@H](NC(=O)/C(=N/OCC(=O)O)c3csc(N)n3)[C@H]2SC1`, with 109% (active).
As for `COc1ccc(CCNC(=O)CSc2nc3[nH]ncc3c(=O)n2-c2cccc(C(F)(F)F)c2)cc1OC`, the inhibition is -2.08%.
As for `COc1ccccc1OCC(=O)Nc1c2c(nn1-c1ccc(F)cc1)CS(=O)(=O)C2`, the inhibition is 74.3% (active).
For the compound `Cc1cccc(OC(=O)c2sc3ncn(C)c(=O)c3c2C)c1`, the inhibition is 82.2% (active).
As to `Cc1cc(N=Nc2ccc3ccccc3c2)ccc1O`, the inhibition is 81.9% (active).
Turning to `O=C(Nc1ccccc1-c1nnn(CC(=O)N2CCCc3ccccc32)n1)c1cccc(Cl)c1`, the inhibition is -0.017%.
With `Cc1ccnc2nc(C(=O)Nc3nnc(-c4ccccc4)o3)nn12` the figure was 1.08%; with `OC(CNCC1CCCO1)Cn1c2ccc(Br)cc2c2cc(Br)ccc21` (stereo not drawn), 52.3% (active).
With `O=C(c1ccc(Cl)cc1)c1cnc(Nc2ccccc2)s1` the figure was 3.38%.
With `Cc1cc(N2C(=O)C(=O)/C(=C(/O)c3ccccc3)C2c2cccc(Br)c2)no1` (stereo not drawn) the figure was 16.7%.
Take `CCCn1c(C2CCCN2c2nc(-c3ccc(C)cc3)cs2)nc2cc(Cl)c(N3CCCCC3)cc21` (stereo not drawn): the inhibition was 9.01%.
With `O=C(Nc1nnc(-c2ccc(Cl)cc2)o1)c1ccccc1Br` the figure was 93.9% (active); with `CCn1c(NC(=O)c2nn(C)cc2Br)nc2ccccc21`, -1.42%; with `CCCc1cc(=O)[nH]c2nnc(SCC(=O)Nc3nnc(SCC)s3)n12`, 15.3%.
Then `CCOC(=O)c1sc(=S)n2c1[nH]c(=O)c1ccc(C(=O)OC)cc12`, with 66.6% (active).
Take `O=S(=O)(c1cccc(-c2cn3ccccc3n2)c1)N1CCCC1`: the inhibition was -3.54%.
Take `O=C(OCc1ccc(-c2ccccc2)cc1)c1cccc(O)c1`: the inhibition was 54.9% (active).
With `O=C(CN1C(=O)S/C(=C\c2ccccc2F)C1=O)NCCCn1ccnc1` the figure was 2.35%; with `O=C(NNC(=S)NCc1ccco1)C(c1ccccc1)c1ccccc1`, 12.9%.
Then `COc1ccc2[nH]c(=O)c(CNc3ccc(C)c(C)c3)cc2c1`, with 26.7%; and `Cc1ccc(S(=O)(=O)c2ccc(Cl)cc2)cc1S(=O)(=O)NC(C(=O)O)C(C)C` (stereo not drawn), with 0.0508%; and `CCCC(=O)Nc1nc2ccc(NC(=O)c3cccnc3)cc2s1`, with -13.3%.
With `CC(=O)Nc1ccc(S(=O)(=O)Nc2nc(-c3ccc(C(C)(C)C)cc3)cs2)cc1` the figure was 0.664%.
Consider `O=S(=O)(Nc1cccc(-c2ccc(N3CCOCC3)nn2)c1)c1ccc(Cl)c(Cl)c1`, for which the inhibition was 53.5% (active).
On to `Cc1cc(C(=O)N2CCC(C(=O)O)CC2)c(C(F)(F)F)o1`, for which the inhibition is -3.49%.
As for `C=CCNC(=S)NNC(=O)c1cc(Cl)ccc1OC`, the inhibition was 3.23%.
With `COc1cc(N/C=C2\CC(=O)NC(C)=C2C#N)cc(OC)c1OC`, the inhibition is -0.282%.
Then `CNC(=S)NNC(=O)c1ccc(N(C)C)cc1`, with -13.5%; and `Cc1ccc(NC(=S)NC(=O)c2ccc(-c3ccccc3)cc2)cc1`, with 9.46%; and `CC(=O)Nc1ccc(NS(=O)(=O)c2ccc3c(c2)NC(=O)CC(=O)N3)cc1`, with -2.61%.
In the case of `COc1ccc(S(=O)(=O)N2CCOCC2)cc1C(=O)Nc1nc2ccccc2s1`, the inhibition was 1.7%.
Then `CC1CCCCC1NC(=O)CCS(=O)(=O)c1ccc2c(c1)NC(=O)CO2` (stereo not drawn), with 6.59%; and `COc1ccc(CCNC2=CC(=O)CC(C)(C)C2)cc1`, with -6.22%.
With `O=C(O)/C=C/c1cn(Cc2ccccc2)nc1-c1cccs1`, the inhibition is 8.13%.
`CC(NS(=O)(=O)c1ccc(Br)cc1)C(=O)NCC1CCCO1` (stereo not drawn): the inhibition is -0.664%.
For `COc1cccc(CNC(=O)c2nnn(CC(=O)Nc3cc(C)ccc3C)c2N)c1`, the inhibition is 11%.
With `C=CCC(C(=O)c1ccccc1)[N+](C)(C)CC=C` (stereo not drawn), the inhibition is 2.59%.
Then `COc1ccc(CCNC(=O)CCCCCNC(=O)N2CCn3c2nc2ccccc23)cc1OC`, with 3.33%; and `N#Cc1ccc(OCc2nnc(-c3ccc([N+](=O)[O-])cc3)o2)cc1`, with 4.26%.
Then `CCOC(=O)C1=C(C)N=C2c3ccccc3C(=O)C2C1c1ccc(Br)cc1` (stereo not drawn), with 38.8%.
With `CCCCCCSc1nsc(N)n1` the figure was 5.66%; with `COc1cc(/C=N/Nc2nn3cnnc3c3ccccc23)cc(OC)c1OC`, -2.2%.
With `O=C(CCCO)N/N=C/c1cc(Br)ccc1O`, the inhibition is -3.72%.
Then `CCc1c(C)c2ccc(OC3CCCCC3=O)cc2oc1=O` (stereo not drawn), with -6.62%.
Take `CC1CCc2[nH]c3ccc(C(=O)N(C)CC(=O)Nc4cccc(F)c4)cc3c2C1` (stereo not drawn): the inhibition was -8.76%.
With `Cn1c(NC(=O)c2ccccc2)nc2ccccc21` the figure was 51.2% (active); with `Cn1sc(NC(=O)c2ccccc2)nc1=O`, 1.73%.
Turning to `COc1ccc(C(=O)NNC(=S)NC(=O)c2ccccc2[N+](=O)[O-])cc1`, the inhibition was -1.63%.
With `CC(C)c1nc2cc(C(=O)NC(C)c3cnn(C)c3)ccc2o1` (stereo not drawn) the figure was -0.746%.
Then `Nc1nc(NC(=O)/C=C/c2ccc(F)cc2)nn1-c1ccccc1`, with 76.1% (active); and `Cc1ccccc1NC(=O)C1CCCN(C(=O)NCc2ccccc2)C1` (stereo not drawn), with -1.35%.
Then `CC(C)Oc1ccc(/C=N/NC(=O)c2nnn(-c3nonc3N)c2CN(C)C2CCCCC2)cc1`, with 18.9%; and `Cc1ccc(N=C2SCCCN2C(=O)c2cccc(N3C(=O)CCC3=O)c2)cc1Cl`, with 1.34%; and `O=C(Nc1cn(-c2ccccc2)nc1-c1ccccc1)c1ccccc1`, with -2.24%.
Turning to `COc1cc(C2C(C(=O)c3ccco3)=C(O)C(=O)N2c2cc(C)on2)ccc1OCc1ccccc1` (stereo not drawn), the inhibition is 2.64%.
Then `CC(C)(C)NC(=O)c1cccc(NC(=O)Cc2ccc(Br)cc2)c1`, with 0.415%; and `Cc1nc(Cl)cc(N/N=C/c2ccccc2)n1`, with -4.1%; and `COc1ccc(CCNC(=O)C(=O)Nc2ccc3nc4n(c(=O)c3c2)CCCCC4)cc1OC`, with 58.4% (active).
On to `CC(C)C1N=C2c3ccccc3N=C(SCC(=O)c3ccc(O)c(O)c3)N2C1=O` (stereo not drawn), for which the inhibition was 19%.
With `CC1COc2ccccc2N1C(=O)c1ccc(F)cc1` (stereo not drawn) the figure was 0.0101%.
For the compound `O=C(CSc1nc(Nc2ccccc2)nc(N2CCOCC2)n1)Nc1cc(Cl)ccc1O`, the inhibition is 78.3% (active).
With `Cc1nc(COc2cc3oc(=O)cc(C)c3cc2Cl)cs1` the figure was -7.93%.
Then `CCC(=O)Nc1nc2ccccc2n1Cc1ccccc1C`, with 61.8% (active).
Then `O=c1[nH][nH]c(C(F)(F)F)c1C=NCc1ccccc1Cl`, with -1.93%.
Take `Cc1cccc(NC(=S)NCCN(C2CCCCC2)C2CCCC2)c1`: the inhibition is -5.79%.
With `COC(=O)N/N=C/c1cn(CCCOc2ccc(C)cc2)c2ccccc12`, the inhibition was 8.83%.
As to `CC(=O)Nc1cccc(C(=O)OCC(=O)Nc2nnc(-c3ccccc3)o2)c1`, the inhibition was 13.3%.
Then `CCCCCCCCCCCCN1C(=O)CSC1c1cccnc1` (stereo not drawn), with 49.9% (active); and `CC(OC(=O)CNC(=O)c1ccc(Cl)c([N+](=O)[O-])c1)C(=O)NCc1ccco1` (stereo not drawn), with -7.18%; and `O=C(Nc1ccc(C(=O)N2CCCCC2)cc1)c1cccc([N+](=O)[O-])c1`, with 6.65%.
In the case of `COc1cccc(/C=N/Nc2ncc(C(F)(F)F)cc2Cl)c1O`, the inhibition is 95.9% (active).
Take `CC(=C1C(=O)c2ccccc2C1=O)N1CCN(c2ccccn2)CC1`: the inhibition was 1.02%.
As for `CCOC(=O)CSc1nnc(NC(=O)C2CC(=O)N(c3ccc(F)cc3)C2)s1` (stereo not drawn), the inhibition is 39.8%.
As for `O=C(c1cccs1)N(Cc1cc2ccccc2[nH]c1=O)CC1CCCO1` (stereo not drawn), the inhibition was -2.88%.
In the case of `COc1cc2cc(C(=O)N/N=C/c3cccc(OC)c3OC)[nH]c2cc1OC`, the inhibition was 2.92%.
With `CCC(NC(=O)C1CCCC1)c1ccc(C)cc1` (stereo not drawn) the figure was 5.2%; with `Cc1cccc(OCC(=O)NC2CC(C)(C)NC(C)(C)C2)c1`, 1.54%.
On to `Cc1ccc(C)c(NC(=S)NNC(=S)Nc2ccc(C(C)C)cc2)c1`, for which the inhibition is 51.2% (active).
Turning to `COc1cccc(CN(C)CC2CCCN(CCc3ccc(Cl)cc3)C2)c1OC` (stereo not drawn), the inhibition is -0.785%.
As for `CN(c1ccccc1)S(=O)(=O)c1ccc(Cl)c(C(=O)NCCc2c[nH]c3ccccc23)c1`, the inhibition was 4.79%.
On to `CN(C)Cc1ccc(F)cc1Sc1cc(Cl)ccc1Cl`, for which the inhibition was -3.54%.
Consider `COc1cccc2c(N/N=C/c3ccco3)cc(C)nc12`, for which the inhibition was -8.63%.
In the case of `CC(C)(C)c1ccc(C(=O)NCCn2c(N)c(C#N)c3nc4ccccc4nc32)cc1`, the inhibition is 8.82%.
Then `O=[N+]([O-])c1c(NCCO)cc(Sc2nc3ccccc3s2)c2nonc12`, with 51.8% (active); and `CCNc1nc(NC(C)C)nc(N2CC(=O)N(CC(=O)OCC)C2=N)n1`, with 0.266%.
As for `CC1CCN(C(NC(=O)c2ccco2)C(=O)c2ccccc2)CC1` (stereo not drawn), the inhibition is -2.13%.
Turning to `CCOC(=O)c1[nH]cnc1C(=O)Nc1ccccc1C`, the inhibition is 10.7%.
Then `Cc1ccc(Oc2nc(-c3ccccn3)nc3ccccc23)cc1`, with 76.2% (active).

For the origin of these results see PubChem BioAssay AID1662 (Broad Institute, 2009).
